The list is not random: actives were taken first. Their share in the collection is about 6.2%.
HT1080-NT tox = qHTS for induction of synthetic lethality in tumor cells producing 2HG: qHTS for the HT-1080-NT fibrosarcoma cell line | 1.6% of 360,000 active | HT-1080-NT fibrosarcoma viability, CellTiter-Glo ATP luminescence, 48 h | AID 686970, 2013 | Potency, µM (series often up to 46.1 µM), for the others: top-dose activity, negative = less viability, actives largely listed as cytotoxic;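 note: NT is the 2HG producing partner of a matched IDH1 knockdown line; 0% = DMSO-treated cells and -100% = media-only wells without cells; nearly all actives have a fitted effect of over 55% in size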
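Viability of the 2HG-overproducing fibrosarcoma line after 48 hours of compound exposure at 37 degrees C was determined by luminescence with CellTiter-Glo, and concentration-effect curves were then fitted and categorized.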
ATXN viability = Viability Counterscreen for Primary qHTS for Inhibitors of ATXN expression | S2 cells (HEK-293 line with an ATXN2-luciferase reporter) viability, CellTiter-Fluor protease fluorescence, 24 h | Potency, µM (series often up to 56.7 µM), hits mostly cytotoxic | 0.49% of 400,000 active; note: nearly all actives have a fitted effect of over 40% in size
KB-V1 cytotox = qHTS assay for MDR1-selective chemotherapeutics: Primary screen using the drug-selected MDR subline cells KB-V1; KB-V1 MDR cells viability, CellTiter-Glo, 72 h; Potency, µM (doses to about 46.1 µM), most hits filed as cytotoxic; 3.4% of 400,000 active; note: % is set by controls: 0 for no effect and ±100 for the full control effect; nearly all actives have a fitted effect of over 60% in size
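KB-V1 MDR subline cells in DMEM (phenol-red free, 10% FBS) exposed to compounds in qHTS concentration series for 72 h at 37 degrees C. Viability read by CellTiter-Glo luminescence; concentration-effect curves fitted after normalization and correction.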
ATXN2 expr inh = Primary qHTS for Inhibitors of ATXN expression | HEK-293 ATXN2-luciferase reporter, luminescence, 24 h | 0.72% of 360,000 active | Potency, µM (top dose mostly 57 µM), for the others: at the highest dose activity change, negative = inhibition, usual class: inhibitors; note: % is set by controls: 0 for no effect and ±100 for the full control effect; nearly all actives have a fitted effect of over 55% in size
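ATXN2-luciferase reporter cells (luciferase flanked by upstream and downstream ATXN2 gene portions) were treated 24 h at 37 °C with compounds at up to 57 uM. SteadyGlo luminescence gave expression; GF-AFC fluorescence gave viability.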
HT1080 IDH1KD tx = qHTS for induction of synthetic lethality in tumor cells producing 2HG: qHTS for the HT-1080-IDH1KD cell line | HT-1080 IDH1 knockdown viability, ATP luminescence, 48 h | 2% of 360,000 active | Potency, µM (top dose mostly 46.1 µM), for the others: top-dose activity, negative = toxicity, hits mostly cytotoxic | AID 686971, 2013;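 note: 0% = DMSO wells and -100% = cell-free medium wells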
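In this qHTS, HT-1080 cells depleted of IDH1 are exposed for 48 h at 37 °C to compound titrations. Toxicity is scored from CellTiter-Glo luminescence, with DMSO as full viability and medium alone as none.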
KB-3-1 tox = qHTS assay for MDR1-selective chemotherapeutics: Primary screen using the parental adenocarcinoma cell KB-3-1; KB-3-1 viability, CellTiter-Glo ATP luminescence, 72 h; Potency, µM (highest dose often 46.1 µM), usual class: cytotoxic; 1.4% of 400,000 active; note: % is set by controls: 0 for no effect and ±100 for the full control effect; nearly all actives have a fitted effect of over 60% in size
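Screening of KB-3-1 cells (DMEM, 10% FBS, phenol-red free) ran from lowest to highest compound concentration; after 72 h at 37 °C viability was read luminescently and curves fitted.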
Numbers without * were called inactive; i = inactive; ? = inconclusive; . = no result shown; [ ] = dose if it differs, or a comment. Calls come from the whole dose curve; as a rule, active = well fitted curve in the direction sought with a large enough effect; inconclusive = small, poorly fitted or top-dose-only effect, or another doubt; inactive = no such curve, though single readings can be large; an effect the other way counts as inactive or inconclusive. Potency is the fitted concentration of half-maximal effect.

SMILES	HT1080-NT tox	ATXN viability	KB-V1 cytotox	ATXN2 expr inh	HT1080 IDH1KD tx	KB-3-1 tox
CC(=O)Nc1ccc(S(=O)(=O)NCCSCc2c(Cl)cccc2Cl)cc1	-16%	?	5.8µM*	-14%	?	9.2µM*
COCCn1c(C)cc(C(=O)CSc2nnc(C)s2)c1C	-12%	i	i	5µM*	-17%	i
O=C(NC1CCN(Cc2ccccc2)CC1)c1cccc(S(=O)(=O)Nc2cc(C(F)(F)F)ccc2Cl)c1	-2%	i	23µM*	-10%	-11%	?
Cc1cccc(C)c1NC(=O)C(c1ccccc1OC(F)(F)F)N1CCC(c2ccccc2)CC1 (stereo not drawn)	-28%	.	?	.	?	i
O=C(Nc1ccc(Cl)cc1C(=O)NCc1cccnc1)c1ccc(Cl)cc1Cl	?	i	?	-9%	?	21µM*
CC(C)CCCCCCCCCCCCC(=O)NCC(=O)NC1C(O)C(O)C(Nc2ncnc3nc[nH]c23)OC1C(O)CO (stereo not drawn)	?	i	0.16µM*	-66%	0.16µM*	0.18µM*
N#CC1=C(N)Oc2c(O)cc3ccccc3c2C1c1ccsc1 (stereo not drawn)	21µM*	i	?	?	15µM*	?
O/N=C(/C[n+]1cccc(Br)c1)c1ccc2ccccc2c1	.	.	i	.	.	i
COc1ccc(OCc2cc(C(=O)NCCc3ccccc3)no2)c(Cl)c1	?	i	?	-14%	16µM*	?
CC(C)(C)N1C(=O)c2ccc(C(=O)Nc3ccc(O)cc3)cc2C1=O	?	?	8.2µM*	-17%	?	?
CCOC(=O)N1CCN(Cc2nc3c(c(=O)n(C)c(=O)n3C)n2CCCc2ccccc2)CC1	-7%	i	9.2µM*	0%	-4%	?
CCn1c2ccccc2c2nnc(SCC(N)=O)nc21	?	i	i	6%	0%	i
CCn1c(C(=O)N2CCCC(C(=O)NCCc3ccc(C)cc3)C2)cc2sccc21 (stereo not drawn)	?	?	16µM*	?	?	?
Cc1ccc(-n2c3nc(=O)[nH]c(=O)c-3cc3c(C)nn(-c4ccccc4)c32)cc1C	.	i	i	5%	.	i
COc1cc(OC)c(NC(=O)Cn2nc(C)n3cccc3c2=O)cc1Cl	.	.	i	.	.	i
CC(C)(C)c1ccc(C(=O)CCCSC2=C(C#N)C(c3ccco3)C3=C(CCCC3=O)N2)cc1 (stereo not drawn)	?	?	10µM*	-23%	-19%	?
CC1c2cc3c(cc2CCN1CC(=O)Nc1ccccc1)OCCCO3 (stereo not drawn)	-28%	i	?	-17%	-3%	?
COc1ccc(OC)c(Nc2cc(C)nc3ccc(C)cc23)c1	5.2µM*	?	5.2µM*	?	3.7µM*	7.3µM*
CCN1CCCC1CNC(=O)Cn1cc(C)c(=O)[nH]c1=O (stereo not drawn)	-2%	i	i	-2%	1%	i
O=C(CSc1ccc(Cl)cc1)Nc1cccc(-c2nc3ccccc3[nH]2)c1	-26%	?	i	0%	?	i
COc1cc2nc(N3CCN(c4cc(C)ccc4C)CC3)nc(N)c2cc1OC	2.6µM*	.	?	?	2.6µM*	?
O=C(N=Nc1c(O)[nH]c2ccc(Br)cc12)c1ccco1	-1%	i	i	.	-6%	i
CCc1ccc(S(=O)(=O)Nc2cc3c(cc2C)n(C)c(=O)c(=O)n3C)cc1	.	i	i	14%	.	i
N#C/C(=C(/O)c1cc2ccccc2o1)c1nc2ccccc2s1	0%	i	?	1%	6%	21µM*
CCCCCCCCCCCCCCCC[n+]1cccc2ccccc21	6.5µM*	18µM*	23µM*	?	8.2µM*	?
SMILES	HT1080-NT tox	ATXN viability	KB-V1 cytotox	ATXN2 expr inh	HT1080 IDH1KD tx	KB-3-1 tox
CC(=C/c1ccccc1)/C=N/NC(=O)c1cccs1	-17%	i	?	86%	-22%	i
C[C@@H]1C[C@H]2[C@@H]3CCC4=CC(=O)C=C[C@]4(C)[C@@]3(F)[C@@H](O)C[C@]2(C)[C@@]1(O)C(=O)COC(=O)c1ccncc1	.	i	.	-2%	.	.
CCOC(=O)c1c(C)[nH]c(C)c1S(=O)(=O)N1CCCC(C(=O)N2CCN(c3cc(C)ccc3C)CC2)C1 (stereo not drawn)	.	?	i	?	.	i
CCOc1ccccc1NC(=O)COC(=O)C1CCC(=O)N1 (stereo not drawn)	13%	i	i	-4%	10%	i
COc1cccc(-c2ccc(NC(=O)C3CCCN(Cc4cc(C)[nH]n4)C3)cc2)c1 (stereo not drawn)	-17%	i	?	5%	?	i
Cc1cc(C)n2nc(CNS(=O)(=O)c3cccc(Cl)c3)nc2n1	.	i	i	-12%	.	i
CC(=O)/C(C#N)=C1\NC(=O)C(Cc2ccccc2Cl)S1 (stereo not drawn)	-23%	i	?	-24%	3.7µM*	3.3µM*
O=C1NC[C@H](CCCCN2CCN(CC3CCCCC3)C(=O)C2=O)N(Cc2ccccc2)C1=O	22%	i	i	-2%	13%	i
CCn1ccnc1CN(C)Cc1cn(-c2ccc(C)cc2)nc1-c1cccc(C)c1	?	i	i	.	26µM*	i
CSc1ccc(S(=O)(=O)Nc2ccc3c4c(cccc24)CC3)cc1	?	i	15µM*	-17%	?	18µM*
CC(=O)c1cccc(NC(=O)c2c(N3CCCC3=O)c3cc(F)ccc3n2C)c1	.	?	?	-31%	.	i
COc1ccc2[nH]c(=O)c(CN(Cc3nnnn3Cc3ccco3)C3CCCCC3)cc2c1	0%	i	i	?	0%	?
COc1c(O[C@@H]2O[C@H](CO)[C@@H](O)[C@H](O)[C@H]2O)cc2c(c1OC)-c1ccc(SC)c(=O)cc1[C@@H](NC(C)=O)CC2	.	i	.	.	.	.
Cc1ccc2c(c1)-c1nc(-c3ccccc3)cc(-c3ccccc3)c1CO2	.	i	i	-6%	.	i
C=CCN(c1ccccc1)S(=O)(=O)c1cccc(C(=O)NCC(c2ccccc2OC)N2CCCC2)c1 (stereo not drawn)	23µM*	?	i	?	?	i
Cc1ccccc1OC(=O)CSc1nnc(-c2ccc3c(c2)OCO3)o1	.	.	i	.	.	i
